HCMV antiviral: inhibitors of human cytomegalovirus; HFF cells, HCMV-luciferase reporter, 72 h; hits give low values; activity change, negative = inhibition, % at 57.5 µM; hit rate 4.5% among 410,000; AID 1259415; in the data active = activity change below about -60%; inconclusive = no clear call, values can overlap the other calls; inactive = above about -39%; also: % is scaled to controls: 0 for no effect and ±100 for the full control effect
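Cell-based, HFFs, 1000 cells/well, 16 h 37C; cpds in DMSO + HCMV-luc, MOI 1 PFU/cell; 72 h 37C; OneGlo luminescence after 5 min RT; norm. to buffer vs Salinomycin 10uM.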
Shiga inhibitor: blocks Shiga toxin action in Vero cells. Vero cells, Shiga toxin protein synthesis inhibition reporter. inhibition, % at 38.7 µM. hit rate 9.2% among 290,000. AID 2315; in the data active = inhibition mostly above about 28%, no sharp cut-off; inactive = mostly below about 43%; also: 0% is about no effect
Pf growth 48h: inhibits P. falciparum growth in the first generation, 48 h. hit rate 5.9% among 310,000. P. falciparum luciferase growth in erythrocytes, 48 h. Potency, µM (top dose mostly 28.7 µM), inactives show top-dose activity change, negative = inhibition, usual class: inhibitors; also: potency is read from the fitted curve at half-maximal effect; % is scaled to controls: 0 for no effect and ±100 for the full control effect
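Parasite viability was followed by luminescence of a genomically integrated firefly luciferase. Cultures held 0.1% parasitemia at 2% hematocrit (final), incubated under 5% CO2 at 37 C.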
HCV inhibitor: HCV inhibition | AID 651820 | Potency, µM (doses to about 41.8 µM), for inactives: at the top dose activity change, negative = inhibition, most hits filed as inhibitors | hit rate 3.4% among 340,000 | Huh7.5.1 HCVcc-Cre infection, luciferase reporter, 44 h; also: potency is read from the fitted curve at half-maximal effect; % is scaled to controls: 0 for no effect and ±100 for the full control effect
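Seed cells (1,000/well) for 4 h; treat with compound and infect with HCVcc-Cre, moi about 0.5. Incubate 44 h, then detect luciferase activity.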
Pf growth 96h: P. falciparum growth inhibition at 96 hours; P. falciparum luciferase reporter growth, 96 h; Potency, µM (top dose mostly 28.7 µM), inactives show top-dose activity change, negative = inhibition, usual class: inhibitors; hit rate 6.9% among 320,000; also: potency is read from the fitted curve at half-maximal effect; % is scaled to controls: 0 for no effect and ±100 for the full control effect
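Readout is luminescence from an integrated firefly luciferase in P. falciparum. Red cells, 2% hematocrit and 0.05% parasitemia final, were cultured with compound through two parasite generations (96 hours) at 37 C, 5% CO2.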
Cycloheximide cs: counter-screen hit for Shiga toxin inhibitors, cycloheximide | cell reporter, cycloheximide protein synthesis inhibition counterscreen | max response, % | hit rate 12% among 300,000; in the data active = max response mostly above about 13%, no sharp cut-off; inactive = mostly below about 14%; also: read at 38.3 µM for the half of the compounds with a filed dose; 0% is about no effect
* hit, by the source's call; ! = not active in a repeat; [ ] = dose if it differs, or a comment. An excerpt weighted towards active compounds, which were near 21% of everything screened. Unless noted, calls follow the shape of the dose curve; as a rule, active = well fitted inhibition curve with a large enough effect; inconclusive = small, poorly fitted or top-dose-only effect, or another doubt; inactive = no such curve, though single readings can be large or run the other way.

`CC(Oc1ccc(Cl)cc1Cl)c1nc(-c2ccc(NC(=O)c3cccnc3)cc2)no1` (stereo not drawn) gave HCMV antiviral -72.3*, Shiga inhibitor -4.5, Pf growth 48h 3.29µM*, HCV inhibitor 11.2µM*!, Pf growth 96h 9.3% and Cycloheximide cs -2.4.
Screening CC1(C)COC(/C=C/c2ccc([N+](=O)[O-])cc2)=N1 returned HCMV antiviral -101.0*, Shiga inhibitor 83.9*, Pf growth 48h inconclusive, HCV inhibitor inconclusive, Pf growth 96h -9.9% and Cycloheximide cs 55.7*.
Screening O=C(OCCCCN1C(=O)c2ccccc2C1=O)c1n[nH]c2ccccc12 returned HCMV antiviral -5.4, Shiga inhibitor -8.0, Pf growth 48h inconclusive, HCV inhibitor inconclusive, Pf growth 96h 13.1µM* and Cycloheximide cs 5.4.
Screening CN(C)C(=O)N1CCN(S(=O)(=O)c2ccc3ccccc3c2)CC1 returned HCMV antiviral 11.8, Pf growth 48h 7.7%, HCV inhibitor inconclusive, Pf growth 96h 10.4µM* and Cycloheximide cs -3.0.
For Nc1nc(NCC2CCCO2)nc(Nc2ccccc2)c1[N+](=O)[O-] (stereo not drawn) the results were HCMV antiviral -16.6, Shiga inhibitor -2.5, Pf growth 48h 10.4µM*, HCV inhibitor -18.7%, Pf growth 96h inconclusive and Cycloheximide cs -2.5.
For COc1cc(C2NC(=O)CCC2[N+](=O)[O-])c(OC)cc1Br (stereo not drawn) the results were HCMV antiviral 33.3, Shiga inhibitor -12.8, Pf growth 48h 35.0%, HCV inhibitor 10.5%, Pf growth 96h 6.57µM* and Cycloheximide cs 14.2.
`COc1ccc2ccc(OCC(=O)Nc3cc(C)on3)cc2c1` gave HCMV antiviral -27.5, Pf growth 48h 11.7µM*, HCV inhibitor 0.0% and Pf growth 96h inconclusive.
`CCOc1ccc(-n2nc3ccc(NC(=O)CC)cc3n2)cc1` gave HCMV antiviral 38.8, Shiga inhibitor 55.4*, Pf growth 48h 49.1%, HCV inhibitor inconclusive, Pf growth 96h 70.4% and Cycloheximide cs 30.6*.
For CN(C)c1cc[n+](Cc2c(Cl)cccc2Cl)cc1 the results were HCMV antiviral -87.4*, Shiga inhibitor -5.8, Pf growth 48h 4.65µM*, HCV inhibitor inconclusive, Pf growth 96h 0.37µM* and Cycloheximide cs -4.9.
Screening C#CCN(C[C@H]1[C@H](OC(=O)NCc2ccc(OC)c(OC)c2)[C@H](OC(=O)NCc2ccc(OC)c(OC)c2)C[C@@H](C(=O)OC)[C@H]1C(=O)OC)S(=O)(=O)c1ccc(C)cc1 returned HCMV antiviral 4.4.
NC(=O)CSc1nc(N)c2c3c(sc2n1)CCCCC3 was read as HCMV antiviral 41.3, Shiga inhibitor 38.8, Pf growth 48h 45.0%, HCV inhibitor 7.4%, Pf growth 96h 37.0% and Cycloheximide cs 20.7*.
Cn1nnc2c(NCc3ccc(Cl)cc3)ncnc21 was read as HCMV antiviral 17.8.
CCOC(=O)c1c(NC(C)=O)c2c3c(sc2n1Cc1nc(-c2ccccc2OCC)oc1C)CCCC3 was read as HCMV antiviral -0.9.
Screening Cc1ccccc1C(=O)Nc1nc2c(s1)CC(C(C)(C)C)CC2 (stereo not drawn) returned HCMV antiviral -65.7*.
For Cc1ccc(-c2noc(C3CCN(S(=O)(=O)c4ccc5c(c4)OCCO5)CC3)n2)o1 the results were HCMV antiviral -96.0*, Shiga inhibitor -9.6, Pf growth 48h inconclusive, HCV inhibitor 12.6µM*, Pf growth 96h inconclusive and Cycloheximide cs -2.2.
For Cc1cccc(NC(=O)CSc2ccc(-c3cccs3)nn2)c1C the results were HCMV antiviral 3.7, Shiga inhibitor 10.8, Pf growth 48h 7.8%, HCV inhibitor -8.9%, Pf growth 96h 16.0% and Cycloheximide cs 13.3*.
Screening Cc1cc(C)c2c(c1)-c1cc(C)nn1C(c1cccnc1)N2 (stereo not drawn) returned HCMV antiviral 17.7, Shiga inhibitor -2.5, Pf growth 48h inconclusive, HCV inhibitor -10.2%, Pf growth 96h 40.8% and Cycloheximide cs -3.9.
Screening COc1cc(/C=N/NC(=O)c2csc3c2CCCC3)ccc1OCCN1CCOCC1 returned HCMV antiviral -17.2, Shiga inhibitor 25.9, Pf growth 48h 2.3%, HCV inhibitor inconclusive, Pf growth 96h inconclusive and Cycloheximide cs 25.6*.
For O=C(NCCO)/C(=C/c1ccc(Br)cc1)NC(=O)c1cccs1 the results were HCMV antiviral -8.1, Shiga inhibitor -1.1, Pf growth 48h 4.6%, HCV inhibitor 17.3%, Pf growth 96h -1.0% and Cycloheximide cs -1.7.
For CCN(C(=O)Cc1c(C(=O)O)n(C)c2ccccc12)c1ccc(F)cc1 the results were HCMV antiviral -6.1, Shiga inhibitor 5.6, Pf growth 48h 1.4%, HCV inhibitor 11.1%, Pf growth 96h inconclusive and Cycloheximide cs 1.8.
For COc1ccc([C@H]2[C@H](C(=O)C(C)(C)C)N3N=Cc4ccccc4C3[C@]23N=C(c2ccccc2)OC3=O)cc1OC (stereo partly drawn) the results were Shiga inhibitor -7.7, Pf growth 48h inconclusive, HCV inhibitor 8.6%, Pf growth 96h inconclusive and Cycloheximide cs 11.6.
Screening CCCC(=O)NCC(c1ccc2c(c1)OCO2)N1CCN(c2ccccc2)CC1 (stereo not drawn) returned HCMV antiviral 9.2.
For Cc1ccc(NC(=O)[C@H](NC(=O)[C@@H]2Cc3ccccc3CN2)c2ccccc2)cc1 the results were Shiga inhibitor 44.7*, Pf growth 48h 1.4%, HCV inhibitor 1.0%, Pf growth 96h inconclusive and Cycloheximide cs 25.2*.
`COc1nc(Nc2ccc(O)cc2)nc(OC(C(F)(F)F)C(F)(F)F)n1` gave HCMV antiviral inconclusive, Shiga inhibitor -9.4, Pf growth 48h -9.9%, HCV inhibitor inconclusive and Cycloheximide cs -2.7.
Screening Cc1ccc(CNC(=O)c2nc(SCc3ccc(F)cc3)ncc2Cl)cc1 returned HCMV antiviral -31.2.
`CC1Cc2ccccc2N1S(=O)(=O)c1cccc(C(=O)N2Cc3ccccc3CC2C(N)=O)c1` (stereo not drawn) gave HCMV antiviral -1.5, Pf growth 48h inconclusive, HCV inhibitor -2.1% and Pf growth 96h 13.1µM*.
O=C(CSc1cccs1)Nc1ccc2ccccc2c1 was read as HCMV antiviral 39.5, Shiga inhibitor 125.3*, Pf growth 48h 35.9%, HCV inhibitor -26.0%, Pf growth 96h 95.6% and Cycloheximide cs 45.9*.
Cc1ccc2ccc3cccnc3c2n1 was read as HCMV antiviral -77.8* and HCV inhibitor inconclusive.
Screening CC(=O)c1sc(Nc2nc(C)cc(C)n2)nc1C returned Shiga inhibitor -6.3, HCV inhibitor inconclusive, Pf growth 96h 32.5% and Cycloheximide cs -7.4.
